Here are results for 18 compounds from PubChem BioAssay (NCATS).

Test [1] addresses Calcium and integrin-binding protein 1 (Homo sapiens) (UniProt Q99828). Kind of test: Primary qHTS for Identification of Calcium Integrin Binding Protein 1 (CIB1) Competitor (AID 1508620).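 Further: GST tagged CIB1 binding a fluorescein labelled alphaIIb integrin peptide tracer; top concentration of the series differs between compounds.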 In short, it runs like this: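 CIB1-GST (1 uM final) and compound incubated 15 min at room temperature before adding FITC-alphaIIb peptide tracer (100 nM final). Competition for binding read by fluorescence polarization (ex 480, em 540) after another 15 min at room temperature.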

Test [2] in a line: Primary qHTS for inhibitors of nuclear receptor binding SET domain protein 2 (NSD2) in an isogenic RCH-ACV NSD2 p.E1099K mutant (9B) (AID 1645876; further: nearly all actives have a fitted effect of over 70% in size; further: potency means the concentration at half of the fitted maximal effect). (In qHTS, concentration-response curves come from the screen itself.)

Structures are written as SMILES. Records with an inconclusive call do not appear. A number with no mark means an inactive call. Calls of active or inactive are those of the source. The call rests on the fitted dose curve; in most records, active means well fitted inhibition curve with a large enough effect; inconclusive means small, poorly fitted or top-dose-only effect; inactive means flat fitted curve, though single readings scatter.
On the % scale 0 is the no-effect control and ±100 the full control effect.

Calcium and integrin-binding protein 1 (Homo sapiens), sequence (Q99828 whole entry, looked up): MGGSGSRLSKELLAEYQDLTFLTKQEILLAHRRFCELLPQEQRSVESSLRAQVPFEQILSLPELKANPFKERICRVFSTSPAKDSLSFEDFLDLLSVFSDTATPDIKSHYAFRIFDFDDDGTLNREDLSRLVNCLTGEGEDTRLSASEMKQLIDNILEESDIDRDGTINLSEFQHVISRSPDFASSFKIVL

For the compound `COc1cc(C)c(C(=O)Oc2cc(C)c(C(=O)Oc3cc(C)c(C(=O)NC(C)C(=O)O)c(O)c3)c(O[C@@H]3O[C@H](CO)[C@@H](O)[C@H](O)[C@H]3OC(C)=O)c2)c(OC)c1` (stereo partly specified), the Potency result in test [1] and in test [2] was “inactive” each time.

As to `OC[C@H]1O[C@@H](OCCc2ccccc2)[C@H](O[C@@H]2OC[C@](O)(CO)[C@H]2O)[C@@H](O)[C@@H]1O`, the Potency result in test [1] and in test [2] was “inactive” throughout.

As to `OCCc1ccc(O[C@@H]2O[C@H](CO)[C@@H](O)[C@H](O)[C@H]2O)cc1`, the Potency entry in test [1] and in test [2] was “inactive” throughout.

Take `CC(=O)C1=C(C)N(c2cccc(C(F)(F)F)c2)C(=O)N[C@H]1c1ccc(C#N)nc1`: the Potency result in test [1] was “inactive”. Further, in test [2], the activity change, negative = viability loss was -10.2% [at 9.23 µM].

With `COC1CC(OC2CCC3(C)C(=CCC4C3C(OC(C)=O)C(OC(=O)/C=C/c3ccccc3)C3(C)C(C(C)O)CCC43O)C2)OC(C)C1OC1CC(OC)C(OC2OC(C)C(OC3OC(CO)C(O)C(O)C3O)C(OC)C2O)C(C)O1` (stereo unspecified), in test [1], the activity change, negative = inhibition was -8.58% [at 12.4 µM]. Besides, the activity change, negative = viability loss in test [2] is -12.2% [at 9.23 µM].

On to `C=C1C[C@@]23CCC4[C@@](C)(CCC[C@@]4(C)C(=O)OC)C2CC[C@@H]1C3` (stereo partly specified), for which the Potency entry in test [1] and in test [2] was “inactive” in each case.

As to `C=C(C)C1CCC2(C(=O)O)CCC3(C(=O)O)C(CCC4C5(C)CCC(O)C(C)(C(=O)O)C5CCC43C)C12` (stereo unspecified), the Potency entry in test [1] and in test [2] was “inactive” each time.

As for `CC(=O)OC/C=C(\C)C(CC1C(C)=C(OC(C)=O)C(=O)C2C(C)(C)C(O)CCC12C)OC(C)=O` (stereo unspecified), the Potency entry in test [1] and in test [2] was “inactive” throughout.

Turning to `CC(C)C(=O)OC[C@H]1O[C@H](O[C@H]2O[C@H](CO)[C@@H](O)[C@H](O)[C@H]2O)[C@H](O)[C@@H](O)[C@@H]1O`, the Potency result in test [1] and in test [2] was “inactive” throughout.

With `C=C1C(=O)O[C@@H]2[C@H]1CCC(C)=C1CCC(=O)O[C@]12C`, the Potency entry in test [1] is “inactive”. Moreover, the Potency in test [2] was 9.16 µM (active).

As to `CCC(O)C(C)C1CCC(C(C)C(=O)O)O1` (stereo unspecified), the Potency result in test [1] and in test [2] was “inactive” throughout.

For `CC1=C2C(O)C(=O)OC(c3ccoc3)C2(C)CCC1O` (stereo unspecified), the Potency entry in test [1] and in test [2] was “inactive” in each case.

As for `C[C@@H]1O[C@@H](O[C@@H]2[C@@H](O)[C@H](O[C@H]3[C@H](O[C@H]4CC[C@@]5(C)C(CC[C@]6(C)C5CC=C5[C@@H]7CC(C)(C)CC[C@]7(C(=O)O[C@@H]7O[C@H](CO)[C@@H](O)[C@H](O)[C@H]7O[C@@H]7O[C@@H](C)[C@H](O[C@@H]8O[C@@H](C)[C@H](O)[C@@H](O)[C@H]8O)[C@@H](O)[C@H]7O)CC[C@]56C)[C@@]4(C)CO)O[C@H](C(=O)O)[C@@H](O)[C@@H]3O)O[C@H](CO)[C@H]2O)[C@H](O)[C@H](O)[C@H]1O` (stereo partly specified), in test [1], the activity change, negative = inhibition is 4.5% [at 12.4 µM]. For the same compound, in test [2], the activity change, negative = viability loss is -0.268% [at 9.23 µM].

Take `C=C(C)C(=O)O[C@H]1CC2=CC(C/C(C)=C\[C@H]3OC(=O)C(=C)[C@H]13)OC2=O` (stereo partly specified): the Potency entry in test [1] is “inactive”. Moreover, in test [2], the Potency is 5.05 µM (active).

`CC12CCC3c4ccc(O)cc4CCC3C1CC(OC1OC(C(=O)O)C(O)C(O)C1O)C2O` (stereo unspecified): the Potency result in test [1] and in test [2] was “inactive” each time.

Consider `COC(=O)CCC(=O)OC[C@]1(C)CCC[C@@]2(C)C3CC[C@]4(C)C=CC3(CCC12)C4` (stereo partly specified), for which the Potency result in test [1] and in test [2] was “inactive” in each case.

As to `CN(C)c1ccc2c(c1)OC(N)=C(C#N)C2c1cccc(C(F)(F)F)c1` (stereo unspecified), the Potency entry in test [1] was “inactive”. The Potency in test [2] is 0.817 µM (active).

For the compound `CC(C)=CCC/C(C)=C/CO[C@@H]1O[C@H](CO)[C@@H](O)[C@H](O)[C@H]1O`, the Potency entry in test [1] and in test [2] was “inactive” each time.
